# Values joined by “and” are separate entries in the source; they are usually repeats but may differ in a detail not shown here. Equal entries are not always repeated. The panel holds about 83,000 compounds, 20% with a hit somewhere; the sample as a whole holds those more often.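 96-well plates, one dose, 48 hours. Percent growth reported; active if below 10.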 Active and inactive are the calls of the source.
# What was measured:
# Experiment in all cases: NCI-60 one-dose screen, 48 h (100 = growth as untreated, 0 = no growth, -100 = all killed)
# Details in all cases: 10 µM unless noted
# SK-MEL-2 melanoma = tested on: SK-MEL-2 melanoma
# EKVX NSCLC = tested on: EKVX NSCLC
# SN12C renal = tested on: SN12C renal
# UO-31 renal = tested on: UO-31 renal
# TK-10 renal = tested on: TK-10 renal
# ACHN renal = tested on: ACHN renal
# CAKI-1 renal = tested on: CAKI-1 renal
# A498 renal = tested on: A498 renal
# CCRF-CEM leukemia = tested on: CCRF-CEM leukemia
# MOLT-4 leukemia = tested on: MOLT-4 leukemia
# SR leukemia = tested on: SR leukemia
# RPMI-8226 leukemia = tested on: RPMI-8226 leukemia
# OVCAR-8 ovarian = tested on: OVCAR-8 ovarian
# OVCAR-5 ovarian = tested on: OVCAR-5 ovarian
# OVCAR-4 ovarian = tested on: OVCAR-4 ovarian
# SK-OV-3 ovarian = tested on: SK-OV-3 ovarian
# IGROV1 ovarian = tested on: IGROV1 ovarian
# OVCAR-3 ovarian = tested on: OVCAR-3 ovarian
# HS 578T breast = tested on: HS 578T breast
# NCI/ADR-RES ovarian = tested on: NCI/ADR-RES ovarian
Compound,growth (SK-MEL-2 melanoma),growth (EKVX NSCLC),growth (SN12C renal),growth (UO-31 renal),growth (TK-10 renal),growth (ACHN renal),growth (CAKI-1 renal),growth (A498 renal),growth (CCRF-CEM leukemia),growth (MOLT-4 leukemia),growth (SR leukemia),growth (RPMI-8226 leukemia),growth (OVCAR-8 ovarian),growth (OVCAR-5 ovarian),growth (OVCAR-4 ovarian),growth (SK-OV-3 ovarian),growth (IGROV1 ovarian),growth (OVCAR-3 ovarian),growth (HS 578T breast),growth (NCI/ADR-RES ovarian)
CCN(CC)C(CC(=O)c1ccccc1)C(=O)c1ccccc1 (stereo not given),110% (inactive),98.2% (inactive),93.4% (inactive),84.1% (inactive),70.2% (inactive),71.2% (inactive),101% (inactive),75.1% (inactive),30.4% (inactive),27.9% (inactive),29% (inactive),86.5% (inactive),96.6% (inactive),113% (inactive),93.3% (inactive),114% (inactive),110% (inactive),92.5% (inactive),113% (inactive),101% (inactive)
NNc1ncnc2cccc(Cl)c12,95.3% (inactive),90.8% (inactive),87.6% (inactive),89.1% (inactive),99.9% (inactive),96.4% (inactive),107% (inactive),108% (inactive),102% (inactive),108% (inactive),108% (inactive),94.9% (inactive),95.2% (inactive),97.5% (inactive),114% (inactive),94.4% (inactive),102% (inactive),119% (inactive),98.4% (inactive),102% (inactive)
CCOC(=N)c1ccc(C(=N)OCC)cc1,103% (inactive),90.2% (inactive),98.4% (inactive),95.1% (inactive),96.6% (inactive),102% (inactive),99% (inactive),90.6% (inactive),107% (inactive),111% (inactive),91.7% (inactive),109% (inactive),105% (inactive),105% (inactive),106% (inactive),93.2% (inactive),111% (inactive),124% (inactive),96.8% (inactive),104% (inactive)
CCOC(=O)c1ccncc1,106% (inactive),104% (inactive),98.9% (inactive),90.2% (inactive),99.4% (inactive),119% (inactive),104% (inactive),86.8% (inactive),108% (inactive),104% (inactive),101% (inactive),106% (inactive),112% (inactive),107% (inactive),117% (inactive),105% (inactive),111% (inactive),105% (inactive),,110% (inactive)
CC(=O)/C(N=Nc1ccc(S(=O)(=O)c2ccc(N=N/C(C(C)=O)=C(/C)O)cc2)cc1)=C(\C)O,117% (inactive),116% (inactive),110% (inactive),83.5% (inactive),108% (inactive),104% (inactive),100% (inactive),100% (inactive),85.9% (inactive),100% (inactive),101% (inactive),86.7% (inactive),102% (inactive),110% (inactive),107% (inactive),112% (inactive),92.9% (inactive),105% (inactive),,102% (inactive)
Oc1ccc(O)c(-c2ccccc2)c1,72.5% (inactive),77.7% (inactive),68% (inactive),43.4% (inactive),96.8% (inactive),74.1% (inactive),74.6% (inactive),132% (inactive),10.1% (inactive),20.7% (inactive),4.96% (active),42% (inactive),62.9% (inactive),102% (inactive),53.8% (inactive),83.3% (inactive),47% (inactive),20.5% (inactive),76.5% (inactive),50.6% (inactive)
CCOCCC(=O)O,109% (inactive),98.8% (inactive),103% (inactive),102% (inactive),103% (inactive),110% (inactive),102% (inactive),80.1% (inactive),98.9% (inactive),116% (inactive),109% (inactive),107% (inactive),109% (inactive),101% (inactive),104% (inactive),102% (inactive),114% (inactive),115% (inactive),98.7% (inactive),107% (inactive)
Clc1ccc2c(c1)N(C1CCCN(Cc3ccccc3)C1)c1ccccc1S2 (stereo not given),17.1% (inactive),74.4% (inactive),39.7% (inactive),66.7% (inactive),98.6% (inactive),52.5% (inactive),48.7% (inactive),70.6% (inactive),39.7% (inactive),70.3% (inactive),16.1% (inactive),25.9% (inactive),37.9% (inactive),73.4% (inactive),79.9% (inactive),26.8% (inactive),43.8% (inactive),53.3% (inactive),14.4% (inactive),24.8% (inactive)
CCOP(=O)(OCC)/C(C#N)=C/c1c(C)[nH]c2ccccc12,99.2% (inactive),97.4% (inactive),92% (inactive),72.8% (inactive),93.2% (inactive),102% (inactive),51% (inactive),116% (inactive),89.6% (inactive),97.9% (inactive),94.8% (inactive),88.8% (inactive),94.8% (inactive),103% (inactive),41% (inactive),100% (inactive),105% (inactive),105% (inactive),90.8% (inactive),97.9% (inactive)
COC(=O)c1nc(=S)[nH]c(C(=O)OC)c1C(=O)c1ccccc1,104% (inactive),107% (inactive),99.2% (inactive),85.3% (inactive),113% (inactive),101% (inactive),87% (inactive),114% (inactive),103% (inactive),112% (inactive),113% (inactive),107% (inactive),110% (inactive),106% (inactive),106% (inactive),111% (inactive),101% (inactive),112% (inactive),99% (inactive),108% (inactive)
CCCCCCCCCCCCCCCCC(=O)O,103% (inactive),106% (inactive),103% (inactive),85.7% (inactive),86.6% (inactive),112% (inactive),104% (inactive),115% (inactive),91.5% (inactive),95% (inactive),94.3% (inactive),99.4% (inactive),103% (inactive),117% (inactive),106% (inactive),116% (inactive),107% (inactive),115% (inactive),,100% (inactive)
CC(C)(C)OC(=O)c1ccc(NCc2cc(O)ccc2O)cc1,47.7% (inactive),50.1% (inactive),7.05% (active),-95.1% (active),2.52% (active),-67.3% (active),-36% (active),25.1% (inactive),-1.62% (active),5.04% (active),3.5% (active),1.66% (active),17.2% (inactive),106% (inactive),12.3% (inactive),44.6% (inactive),-14.3% (active),-83.8% (active),30.8% (inactive),23.1% (inactive)
CSc1nc(N)c(N)c(N)n1,104% (inactive),105% (inactive),99.4% (inactive),93% (inactive),111% (inactive),110% (inactive),97.8% (inactive),94.5% (inactive),64.7% (inactive),83% (inactive),90.8% (inactive),102% (inactive),103% (inactive),120% (inactive),103% (inactive),81.3% (inactive),108% (inactive),113% (inactive),,110% (inactive)
O=[N+]([O-])c1ccc(NC(c2ccccc2)c2ccc3cccnc3c2O)cc1 (stereo not given),36.3% (inactive),19.9% (inactive),14.8% (inactive),-2.13% (active),42.7% (inactive),15.8% (inactive),2.88% (active),55.8% (inactive),10.2% (inactive),9.81% (active),6.12% (active),22% (inactive),17% (inactive),58.9% (inactive),22.2% (inactive),34.9% (inactive),10.9% (inactive),30.7% (inactive),35.6% (inactive),11.7% (inactive)
CCC(=O)Oc1ccc(OCc2ccccc2)cc1,123% (inactive),97.2% (inactive) and 105% (inactive),110% (inactive) and 81.6% (inactive),45.6% (inactive) and 30.4% (inactive),92.1% (inactive),18.4% (inactive) and 13.3% (inactive),61.2% (inactive) and 3.23% (active),120% (inactive) and 93.1% (inactive),62.9% (inactive) and 63.6% (inactive),74.4% (inactive) and 75.2% (inactive),80.9% (inactive) and 97.4% (inactive),89.6% (inactive) and 90.6% (inactive),87.7% (inactive) and 69.1% (inactive),113% (inactive) and 119% (inactive),,105% (inactive) and 101% (inactive),92.8% (inactive) and 82% (inactive),95% (inactive) and 104% (inactive),98.3% (inactive) and 97.3% (inactive),66.6% (inactive) and 65% (inactive)
